Reference: PubChem BioAssay (NCI)
Compounds without any hit were thinned out: in the full panel of roughly 83,000, 20% have a hit.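 Negative percent growth values reflect cell death: -40 means 40% of the cells present at the start died, and -100 means all died.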 A number with no mark means an inactive call. The source made the active and inactive calls. How the source made its calls: active means growth percent below 10; inactive means the rest.

Experiments:
Test in all cases: NCI-60 one-dose screen, 48 h (100 = growth as untreated, 0 = no growth, -100 = all killed)
Conditions in all cases: 10 µM unless noted
[1] = test system: HCT-15 colon
[2] = test system: HT29 colon
[3] = test system: SNB-75 CNS
[4] = test system: SNB-19 CNS
[5] = test system: U251 CNS
[6] = test system: PC-3 prostate
[7] = test system: SK-MEL-5 melanoma
[8] = test system: UACC-62 melanoma
[9] = test system: LOX IMVI melanoma
[10] = test system: SK-MEL-28 melanoma
[11] = test system: SK-MEL-2 melanoma
[12] = test system: SN12C renal
[13] = test system: UO-31 renal
[14] = test system: TK-10 renal
[15] = test system: ACHN renal
[16] = test system: CAKI-1 renal
[17] = test system: A498 renal
[18] = test system: CCRF-CEM leukemia
[19] = test system: MOLT-4 leukemia

| SMILES | growth [1] | growth [2] | growth [3] | growth [4] [%] | growth [5] | growth [6] | growth [7] [%] | growth [8] [%] | growth [9] | growth [10] [%] | growth [11] [%] | growth [12] [%] | growth [13] | growth [14] | growth [15] | growth [16] | growth [17] | growth [18] [%] | growth [19] [%] |
| --- | --- | --- | --- | --- | --- | --- | --- | --- | --- | --- | --- | --- | --- | --- | --- | --- | --- | --- | --- |
| COc1cc(NC(=O)CCl)ccc(=O)c1 | 28.6% | 70.1% | 72% | 93 | 31.9% | 74.6% | 75 | 57.2 | 49.1% | 85.4 | 74.3 | 71.7 | 64.3% | 35.4% | 74.7% | 31% | 85.7% | 39.7 | 50.1 |
| Clc1nc(-c2cccnc2)nc2sc3c(c12)CCCCCC3 | 98.9% | 100% | 91.3% | 96.2 | 91.3% | 94.7% | 96.8 | 91.3 | 100% | 104 | 105 | 99.6 | 101% | 103% | 105% | 93.8% | 94.1% | 83.4 | 90 |
| CC(=O)C1CCC(C)=CC1=O (centres undefined) | 99.4% | 103% | 81.5% | 101 | 97.4% | 96.3% | 108 | 101 | 94% | 103 | 94.3 | 99 | 80.3% | 97.7% | 98.4% | 96.5% | 87.6% | 100 | 88.3 |
| CN1CCN(c2ccc3cc(-c4nc5ccccc5[nH]4)c(=O)oc3c2)CC1 | 91% | 108% | 91.8% | 118 | 99.3% | 83.2% | 74.6 | 81.6 | 87.2% | 94.9 | 105 | 93.7 | 65.5% | 119% | 89.3% | 84.8% | 86.3% | 73.6 | 88.4 |
| N#Cc1ncc(-c2ccc(F)c(F)c2F)c(NC2CCCCCC2)n1 | 76.1% | 95.6% | 72.2% | 78.6 | 59.1% | 75.7% | 89.9 | 71.2 | 84.6% | 94 | 95.8 | 78.2 | 68.9% | 91.5% | 84.7% | 79% | 124% | 33.4 | 68.1 |
| c1ccc(CCn2nnc3c(Nc4ccc(N5CCOCC5)cc4)ncnc32)cc1 | 70.7% | 81.3% | 84.8% | 95.7 | 93.3% | 65.1% | 81.8 | 85.8 | 97.4% | 104 | 105 | 92.1 | 87.1% | 121% | 104% | 86.3% | 77.6% | 71.6 | 66.4 |
| CCC(=O)Oc1cc(/C=C/C(=O)O[C@H]2C[C@H]3CN4CCc5c([nH]c6cc(OC)ccc56)[C@@H]4C[C@@H]3[C@@H](C(=O)OC)[C@@H]2OC)ccc1OC | 59.8% | -1.66% (active) | 36.7% | 87.2 | 61.1% | 65.1% | 82.9 | 82.9 | 79.5% | 88.8 | 101 | 55.9 | 40.9% | 75.2% | 46.2% | 45.6% | 5.24% (active) | 38.1 | 50.8 |
| COc1cc(Cn2c(-c3nonc3N)nc3ccccc32)ccc1C | 19.5% | 0.109% (active) | -0.424% (active) | 53.8 | 21.6% | 24.4% | 19.1 | 37.9 | 42.6% | 51.6 | 20.5 | 36 | 48.3% | 54% | 41.2% | 46% | 6.72% (active) | 16.2 | 21.2 |
| CCNC(=O)CCCCC(=O)c1c(C)[nH]c(/C=C2\N=C(c3ccc[nH]3)C=C2OC)c1C | -39.8% (active) | -100% (active) | -12.6% (active) | 54.5 | 1.75% (active) | -42.2% (active) | 48 | 61.5 | -56.9% (active) | 51.9 | 40.8 | 23.3 | -100% (active) | -61.6% (active) | -3.69% (active) | -29.9% (active) | 95.8% | 42.2 | 79.8 |
| CC1=CNNc2c3ncnc-3ncn21 | 102% | 104% | 101% | 99.1 | 102% | 99.9% | 99.7 | 98.6 | 106% | 105 | 111 | 105 | 90.6% | 105% | 99.8% | 102% | 95.7% | 96.1 | 91.9 |
| CC1=C(C#N)C(C)(C)C(C#N)=C(C)N1 | 98.6% | 105% | 79.5% | 95.9 | 94.8% | 84.7% | 101 | 105 | 98.3% | 110 | 109 | 99.5 | 91.1% | 103% | 101% | 103% | 88.6% | 98 | 102 |
